Experimental findings from PubChem BioAssay (EPA / NIEHS) are described below.

Test [1] concerns the target Cellular tumor antigen p53 (Homo sapiens) (UniProt P04637). Nature of the test: TOX21_p53_BLA_p5_ratio: Tox21 HCT-116 p53 Agonism Beta-lactamase Assay, Ratio, Phase 5 (AID 2283599). The essentials:
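HCT-116 cells carrying a p53-inducible beta-lactamase reporter were seeded at 4000 cells/well and dosed after 5 h with compound in DMSO (217-fold dilution). After 16 h at 37C, CCF4-AM substrate was added for 2 h, and the 460/530 nm emission ratio was scored as gain-of-signal versus DMSO.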

Test [2] can be described thus: TOX21_p53_BLA_p5_viability: Viability Assessment in the Tox21 HCT-116 p53 Agonism Beta-lactamase Assay, Phase 5 (AID 2283600). The essentials:
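Decreased CellTiter-Glo luminescence denotes lost viability. Exposure: 16 h at 37C, 5% CO2, with compounds from DMSO stocks diluted 217-fold in wells of 4000 cells.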

Test [3] addresses Cellular tumor antigen p53 (Homo sapiens) (UniProt P04637). Nature of the test: TOX21_p53_BLA_p4_ratio: Tox21 HCT-116 p53 Agonism Beta-lactamase Assay, Ratio, Phase 4 (AID 2283601). Put shortly:
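HCT116 cells carrying an inducible beta-lactamase reporter were plated at 4000 cells/well, rested 5 h, then exposed to compounds in DMSO (217-fold dilution) for 16 h at 37C. CCF4-AM substrate was loaded 2 h at room temperature; 460/530 nm emission ratio scored gain-of-signal versus DMSO.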

A short description of test [4]: Tanguay_ZF_120hpf_MORT_legacy: (Legacy) Oregon State University Tanguay Lab 120 Hour Post-fertilization zebrafish Assay for Mortality (AID 2283633).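 As to AC50: fitted as increase in binary mortality versus DMSO negative control.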 The essentials: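 Dechorionated Tropical 5D wild-type zebrafish embryos, one per well from 6 hpf, static exposure in 0.64% DMSO at 28C until 120 hpf. Mortality scored as binary by brightfield microscopy at 24 and 120 hpf.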

Test [5] is described as follows: Tanguay_ZF_120hpf_YSE_legacy: (Legacy) Oregon State University Tanguay Lab 120 Hour Post-fertilization zebrafish Assay for Yolk Sac Edema (AID 2283634). The essentials: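 Dechorionated Tropical 5D wild-type zebrafish embryos were exposed statically, one per well, from 6 to 120 hpf at 28C in 0.64% DMSO. Yolk sac edema was scored present/absent by brightfield at 120 hpf, and dead embryos were excluded.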

A short description of test [6]: Tanguay_ZF_120hpf_JAW_legacy: (Legacy) Oregon State University Tanguay Lab 120 Hour Post-fertilization zebrafish Assay for Jaw Malformation (AID 2283638). Put shortly: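 Dechorionated Tropical 5D wild-type zebrafish embryos, one per well, exposed statically from 6 hpf to 120 hpf at 28C in 0.64% DMSO. Jaw malformation was scored by brightfield microscopy as present or absent. It was not scored in dead embryos.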

Test [7] can be described thus: Tanguay_ZF_120hpf_OTIC_legacy: (Legacy) Oregon State University Tanguay Lab 120 Hour Post-fertilization zebrafish Assay for Otic Vesicle Malformation (AID 2283639). The essentials:
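Brightfield scoring at 120 hpf, binary present/absent; DMSO negative control, 5uM trimethyltin chloride positive control. Static exposure at 28C, final DMSO 0.64% (vol/vol). Dead embryos not scored for malformation.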

A short description of test [8]: Tanguay_ZF_120hpf_PE_legacy: (Legacy) Oregon State University Tanguay Lab 120 Hour Post-fertilization zebrafish Assay for Pericardial Edema (AID 2283640). The essentials:
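Tropical 5D wild-type zebrafish embryos were statically exposed until 120 hpf at 28C, with 0.64% DMSO final. Pericardial edema was scored by brightfield as present or absent; endpoints were not scored in dead embryos.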

Test [9] in a line: Tanguay_ZF_120hpf_PFIN_legacy: (Legacy) Oregon State University Tanguay Lab 120 Hour Post-fertilization zebrafish Assay for Pectoral Fin Malformation (AID 2283648).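 Also: each larva judged yes or no for fin defect by brightfield with dead larvae skipped.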 The essentials:
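Scoring of pectoral fin malformation was binary, made at 120 hpf on larvae exposed statically from 6 hpf after enzymatic chorion removal. Activity was fitted upward relative to DMSO controls at 0.64% (vol/vol).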

The nature of test [10]: Tanguay_ZF_120hpf_CFIN_legacy: (Legacy) Oregon State University Tanguay Lab 120 Hour Post-fertilization zebrafish Assay for Caudal Fin Malformation (AID 2283649). The essentials: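 Dechorionated Tropical 5D wild-type embryos, one per well from 6 hpf, static exposure to 120 hpf at 28C in 0.64% DMSO. Caudal fin malformation scored by brightfield as present/absent; not scored in dead embryos.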

Test [11] can be described thus: Tanguay_ZF_120hpf_PIG_legacy: (Legacy) Oregon State University Tanguay Lab 120 Hour Post-fertilization zebrafish Assay for Pigmentation Malformation (AID 2283650). Put shortly:
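Endpoint is incidence of abnormal pigmentation at 120 hpf in dechorionated 5D zebrafish exposed singly from 6 hpf at 28C, DMSO vehicle at 0.64%. Embryos dying by 24 or 120 hpf are excluded from scoring.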

The nature of test [12]: Tanguay_ZF_120hpf_CIRC_legacy: (Legacy) Oregon State University Tanguay Lab 120 Hour Post-fertilization zebrafish Assay for Circulatory Malformation (AID 2283651). The essentials: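 Static exposure, 6–120 hpf, 28C, sealed and dark; one dechorionated 5D embryo/well; DMSO 0.64% v/v final. Binary circulation endpoint by brightfield; dead embryos not scored.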
Read-out in test [13]: kallikrein-3 (KLK3), KLK3 (gene 354)
Kind of test: LTEA_HepaRG_KLK3: Life Technologies and Expression Analysis (LTEA) Assay for kallikrein-3 (KLK3) using HepaRG (AID 2283652; active = hit-call score of the fitted dose curve at least 0.9, where 1 is the maximum; inactive = score below 0.9). The note with it: mRNA level, 48 h; actives raise or lower the signal. The essentials:
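KLK3 transcript levels were measured by TaqMan qRT-PCR with normalisation to three housekeeping genes. HepaRG cultures received chemicals for 48 h at up to 100 uM (half-log, 8 points, 0.5% DMSO vehicle), fitted in both directions against DMSO.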

Read-out in test [14]: solute carrier (SLC22A6), SLC22A6 (gene 9356)
Nature of the test: LTEA_HepaRG_SLC22A6: Life Technologies and Expression Analysis (LTEA) Assay for solute carrier (SLC22A6) using HepaRG (AID 2283653; active = hit-call score of the fitted dose curve at least 0.9, where 1 is the maximum; inactive = score below 0.9). The note with it: mRNA level, 48 h; actives raise or lower the signal. Put shortly: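 Differentiated HepaRG cells exposed 48 h in serum-free induction medium to 8 half-log concentrations, top 100 uM, in 0.5% DMSO; SLC22A6 mRNA by Fluidigm qRT-PCR normalized to ACTB, GAPDH, POLR2A, fitted bidirectionally versus DMSO.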

The nature of test [15]: Tanguay_ZF_120hpf_TRUN_legacy: (Legacy) Oregon State University Tanguay Lab 120 Hour Post-fertilization zebrafish Assay for Truncated Body (AID 2283655). Put shortly:
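Dechorionated Tropical 5D wild-type embryos placed singly from 6 hpf and statically exposed to 120 hpf at 28C, final DMSO 0.64%. Truncated body scored as present/absent by brightfield; not scored in dead embryos.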

Test [16] is described as follows: Tanguay_ZF_120hpf_NC_legacy: (Legacy) Oregon State University Tanguay Lab 120 Hour Post-fertilization zebrafish Assay for Notochord and Tail Malformation (AID 2283656). Put shortly:
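Binary notochord-distortion calls, made by brightfield inspection, form the read-out; activity is fitted in the positive direction against DMSO. Exposure ran statically from 6 to 120 hpf at 28C with 0.64% DMSO.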

Read-out in test [17]: solute carrier (SLC10A1), SLC10A1 (gene 6554)
Nature of the test: LTEA_HepaRG_SLC10A1: Life Technologies and Expression Analysis (LTEA) Assay for solute carrier (SLC10A1) using HepaRG (AID 2283657; active = hit-call score of the fitted dose curve at least 0.9, where 1 is the maximum; inactive = score below 0.9). The note with it: mRNA level, 48 h; actives raise or lower the signal. Put shortly: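 Cryopreserved HepaRG cells are thawed, plated and cultured 48 h; medium is then switched to serum-free induction medium and chemicals added (8 points, max 100 uM, 0.5% DMSO). After 48 h, RNA is isolated and SLC10A1 quantified by qRT-PCR.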

Read-out in test [18]: matrix metalloproteinase-1 (MMP1), MMP1 (gene 4312)
Nature of the test: LTEA_HepaRG_MMP1: Life Technologies and Expression Analysis (LTEA) Assay for matrix metalloproteinase-1 (MMP1) using HepaRG (AID 2283658; active = hit-call score of the fitted dose curve at least 0.9, where 1 is the maximum; inactive = score below 0.9). The note with it: mRNA level, 48 h; actives raise or lower the signal. The essentials: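 Differentiated human HepaRG cells, 48 h post-plating in serum-free induction medium, were exposed 48 h to eight half-log concentrations topping at 100 uM in 0.5% DMSO, duplicate. MMP1 mRNA measured by Fluidigm TaqMan qRT-PCR, normalized to ACTB, GAPDH, POLR2A; bidirectional fits versus DMSO.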

The nature of test [19]: Tanguay_ZF_120hpf_AXIS_legacy: (Legacy) Oregon State University Tanguay Lab 120 Hour Post-fertilization zebrafish Assay for Body Axis Malformation (AID 2283635). The essentials: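 Dechorionated wild-type Tropical 5D zebrafish embryos, one per well, statically exposed from 6 hpf to 120 hpf at 28C in 0.64% DMSO final. Body axis malformation scored present/absent by brightfield microscopy at 120 hpf; dead embryos excluded.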

A short description of test [20]: Tanguay_ZF_120hpf_SWIM_legacy: (Legacy) Oregon State University Tanguay Lab 120 Hour Post-fertilization zebrafish Assay for Swim Bladder Malformation (AID 2283654).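 Also: swim bladder malformation in each larva scored yes or no under brightfield.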 Put shortly:
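Static waterborne exposure of single dechorionated Tropical 5D zebrafish embryos, 6–120 hpf, 28C, 0.64% DMSO final. Read-out: swim bladder malformation, present/absent, relative to DMSO negative control; trimethyltin chloride 5uM served as positive control.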

Values joined by “and” are separate entries in the source; they are usually repeats but may differ in a detail not shown here. Equal values may be shown once. Results filed as inconclusive are left out. Some compounds were tested as several samples or in several runs, with calls that do not always agree. Active and inactive are the calls of the source. The calls were made as follows, unless noted: active = hit-call score of the fitted dose curve at least 0.9, where 1 is the maximum; inconclusive = response in the unintended direction; inactive = score below 0.9.

Sequence of Cellular tumor antigen p53 (Homo sapiens) (P04637 whole entry, looked up): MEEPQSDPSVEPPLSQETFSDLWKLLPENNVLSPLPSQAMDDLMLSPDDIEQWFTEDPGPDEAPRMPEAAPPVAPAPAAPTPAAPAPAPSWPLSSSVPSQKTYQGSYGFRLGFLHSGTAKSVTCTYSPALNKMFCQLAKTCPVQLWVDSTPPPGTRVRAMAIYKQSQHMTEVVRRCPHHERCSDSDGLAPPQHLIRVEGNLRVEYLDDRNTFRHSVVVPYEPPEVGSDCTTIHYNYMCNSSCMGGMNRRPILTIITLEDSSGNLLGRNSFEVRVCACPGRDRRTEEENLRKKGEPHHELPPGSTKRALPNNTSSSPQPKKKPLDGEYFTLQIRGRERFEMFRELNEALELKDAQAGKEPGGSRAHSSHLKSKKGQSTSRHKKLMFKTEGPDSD

Consider `O=[N+]([O-])c1c(Cl)c(Cl)cc(Cl)c1Cl`, for which the outcome in test [1], in test [2] and in test [3] was inactive.

With `O=C(O)C(F)(F)C(F)(F)C(F)(F)C(F)(F)C(F)(F)C(F)(F)C(F)(F)C(F)(F)C(F)(F)C(F)(F)F`, the result in test [1], in [2], in test [3], in [4], in test [5] and in [6] was inactive. The molecule was classed as inactive in test [7], in [8], in test [9], in test [10], in test [11] and in test [12]. Moreover, the molecule was classed as inactive in test [13], in test [14], in test [15], in [16] and in test [18]. Also, the AC50 (in general, the concentration giving half of the maximal activity seen) in test [17] is 47.8 µM (active).

As to `C[C@@H]1C[C@@H]([C@H](O)CC2CC(=O)NC(=O)C2)C(=O)[C@@H](C)C1`, the result in [1], in test [2], in test [3], in test [5], in test [19] and in [6] was inactive. Also, the result in test [7], in [8], in test [10], in test [11], in test [12] and in [15] was inactive. In test [4], the concentration at half-maximal activity (AC50) was 43.2 µM (active).

With `CC(C)c1ccc(CO)cc1`, the result in [1], in test [2] and in test [3] was inactive.

For `CCC[CH2][Sn]([Cl])([Cl])[Cl]`, the outcome in test [1], in test [2] and in [3] was inactive.

`COP(=S)(OC)Oc1cc(Cl)c(Cl)cc1Cl`: the outcome in test [1], in [2] and in [3] was inactive.

Take `CC(Br)C(=O)O` (stereo not drawn): the outcome in test [1], in test [2] and in test [3] was inactive.

As to `CC(C)C1CCC(Cc2ccc(Cl)cc2)C1(O)Cn1cncn1` (stereo not drawn), the AC50 is 82.8 µM (active) in test [1], 71.1 µM (active) in test [2] and 88.7 µM (active) in test [3].

For the molecule `COc1ccc(C=O)cc1OC`, the result in test [1], in test [2] and in test [3] was inactive.

As to `CC(C)(C)CC(C)(C)c1ccc(O)cc1`, the AC50 in test [1] was 61.9 µM (active) and 38.6 µM (active); in test [2], 65.3 µM (active) and 39.6 µM (active); in [3] it was 79.4 µM (active). In addition, the result in test [3], in test [4], in test [5], in test [19], in test [7] and in test [8] was inactive. The molecule was classed as inactive in test [9], in [10], in [20], in test [15] and in test [16].

With `Nc1ncc([N+](=O)[O-])s1`, the outcome in test [1], in test [2] and in test [3] was inactive.

Take `CC(C)(c1ccccc1)c1ccc(O)c(C(C)(C)c2ccccc2)c1`: the AC50 in test [1] is 73.6 µM (active) and 51.9 µM (active); in test [2], 39.1 µM (active) and 24.3 µM (active); in test [3], 37.5 µM (active) and 29 µM (active). Moreover, the result in test [4], in [5], in test [6], in test [7], in test [8] and in test [9] was inactive. The result in test [10], in test [11], in test [12], in test [20] and in test [15] was inactive.
